# Data taken from ChEMBL document CHEMBL1157539, “Thousands of chemical starting points for antimalarial lead identification” (Nature, 2010).
# System: HepG2
# Experiment: GSK_TCMDC: Percent inhibition of human HepG2 cell line. Test compounds present at 10uM.
# Assay type: functional
row,SMILES,Inhibition
1,CCc1cc(-c2onc(C(F)(F)F)c2-c2ccccc2)c(O)cc1OC,16%
2,O=C(Nc1ccc2c(c1)CCC2)N[C@H]1CCN(CCCCCNC(=O)C2CC2c2ccc(Cl)c(Cl)c2)C1 (some centres undefined),37%
3,CCOc1cc(C)ccc1N1CCN(CCCCNC(=O)c2ccc(NC(=O)c3ccc(Cl)cc3)cc2)CC1.Cl,19%
4,COc1cc(-c2nc(-c3ccccc3)c(-c3ccccc3)[nH]2)cc(OC)c1O,5%
